Reference: PubChem BioAssay (NCI)
This is part of a sample that, as a whole, favours compounds with a hit. Of some 83,000 tested, about 20% had one in any assay.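 Interpretation: 100, growth as untreated; towards 0, rising growth inhibition; 0, no net growth; 0 to -100, cell death. Compounds scoring below 10 were considered active.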 A number with no mark means an inactive call. Active and inactive are the calls of the source.

The compounds below were run on UACC-62 melanoma (assay: NCI-60 one-dose screen, 48 h (100 = growth as untreated, 0 = no growth, -100 = all killed)). Conditions: 10 µM unless noted.

SMILES	growth
COc1ccc2c(c1)c(-c1noc(-c3cn(C)c4ncc(F)cc34)n1)cn2C	83.9%
O=C(N/N=C\c1cc(Cl)ccc1O)N/N=C/c1cc(Cl)ccc1O	54.7%
O=C(O)c1ccccc1C(F)(F)F	95%
CS(=O)(=O)c1cccnn1	90.7%
O=C(Nc1ccc(Oc2ccc(F)cc2)c(Cl)c1)c1cccnn1	62.5%
CCC(Br)(CC)C(=O)c1ccc(OCC(=O)O)c(Cl)c1Cl	87.4%
NC(=O)c1cccc(-c2ccc(S(=O)(=O)Nc3ccc4c(c3)N(C(=O)C3CC3)CCC4)cc2)c1	26.7%
C#CCC(C(=O)OCC)C(=O)OCC	101%
O=[N+]([O-])c1cc(CCl)ccc1OCCBr	96.8%
O=C(O)c1cn(C2CC2)c2cc(N3CCN(Cc4cc(Cl)ccc4O)CC3)c(F)cc2c1=O	54.9%
Cc1ccc(C2=C/C(=C/c3ccc(Br)cc3)C(=O)N2CCc2ccc(S(N)(=O)=O)cc2)cc1	78.7%
COc1ccc(C(=O)/C=C/c2ccccn2)c(O)c1	90.8%
Cc1cc(C)c(S(=O)(=O)/N=c2/n(-c3ccccc3)nc3n2CCN3C2=NCCN2)c(C)c1	88.8%
Cc1ccc(S(=O)(=O)n2cc(C(=O)C(=O)N3CCCCC3)c3ccccc32)cc1	49.5%
COc1cc(C)cc2oc3oc(=N)c(C(=O)c4ccccc4)cc3c(=O)c12	93.5%
COc1ccc(OC)c([N+](=O)[O-])c1C(=O)CNC(C)=O	95.8%
Cc1ccc(S(=O)(=O)N/N=C2\CC3CCC2(C)C3(C)C)cc1 (centres undefined)	77.2%
O=C(N=c1n(-c2ccccc2)nc2n1CCN2C1=NCCN1C(=O)c1ccc(Cl)cc1)c1ccc(Cl)cc1	73.6%
O=C(NCc1ccc(Cn2c(=O)sn(-c3ccccc3)c2=O)cc1)OCc1ccc2c(Br)cc(Br)c(O)c2n1	-76.1% (active)

SMILES	growth
Cc1nc(Cl)c2c(n1)N(C)c1ccc(Cl)cc1C(C)C2 (centres undefined)	65%
C=C(C)[C@@H]1CC[C@]2(COCCC#N)CC[C@]3(C)[C@H](CC[C@@H]4[C@@](C)(CCCNCCC#N)[C@H](C(=C)C)CC[C@]43C)[C@@H]12	29.8% [100 µM]
O=C(Nc1cccc(F)c1)c1cc(=O)[nH]c2cc(Br)ccc12	34.4%
O=C(NCCCNC(=O)OCc1ccc2c(Br)cc(Br)c(O)c2n1)OCc1ccc2c(Br)cc(Br)c(O)c2n1	-87.1% (active)
COc1ccc(OC)c(NC=O)c1	99.7%
CCN(CCNc1ccc(C)c2sc3cc(Cl)ccc3c(=O)c12)CC(C)O (centres undefined)	-70.3% (active)
CN(C)c1ccc(-c2ccc(-c3ccc(C(=N)N)cc3)s2)cc1	37.1%
CC(=O)OC[C@]12CC[C@@H]([C@@H](C)C(N)=O)[C@@H]1[C@H]1CC[C@@H]3[C@@]4(C)CC[C@H](OC(C)=O)C(C)(C)[C@@H]4CC[C@@]3(C)[C@]1(C)CC2	-83% [100 µM] (active)
O=C(Nc1ccccc1)Nc1ccc(C(=O)/C=C/c2ccc(N3CCCC3)cc2)cc1	42.2%
C#C[C@]1(O)CC[C@H]2[C@@H]3CC=C4c5nc(Nc6ccccn6)sc5CC[C@]4(C)[C@H]3CC[C@@]21C	-28.4% (active)
Cn1cc(-c2nnc(-c3cn(C)c4ncccc34)o2)c2ccccc21	27.7%
O=C1C(Cl)=C(Nc2ccc3cn[nH]c3c2)C(=O)c2ccccc21	-97.9% (active)
COc1cc(/C=C/C(=O)/C=C/c2ccc(-n3ccnc3C)cc2)ccc1O	95.1%
Nc1cc(Cl)cc2cccnc12	103%
CN(C)CCOc1ccc(/C(=C(/CCCl)c2ccccc2)c2ccccc2)cc1	-21.7% (active)
Nc1cc(N)c(N=Nc2ccc(S(=O)(=O)O)cc2)cc1N=Nc1ccc(-c2ccc(N=Nc3ccc(O)c(C(=O)O)c3)cc2)cc1	94.6%
Cn1cc(-c2noc(-c3cn(C)c4ncc(F)cc34)n2)c2ccccc21	80.1%
Nc1ccc(NC(=O)c2ccccc2)c2c1C(=O)c1ccccc1C2=O	101%

Each compound was assayed on LOX IMVI melanoma in the same assay as above. Conditions: 10 µM unless noted.

SMILES	growth
COc1ccc2c(c1)c(-c1noc(-c3cn(C)c4ncc(F)cc34)n1)cn2C	52.4%
O=C(N/N=C\c1cc(Cl)ccc1O)N/N=C/c1cc(Cl)ccc1O	42.6%
O=C(O)c1ccccc1C(F)(F)F	81.2%
CS(=O)(=O)c1cccnn1	85.2%
O=C(Nc1ccc(Oc2ccc(F)cc2)c(Cl)c1)c1cccnn1	72.8%
CCC(Br)(CC)C(=O)c1ccc(OCC(=O)O)c(Cl)c1Cl	96.9%
NC(=O)c1cccc(-c2ccc(S(=O)(=O)Nc3ccc4c(c3)N(C(=O)C3CC3)CCC4)cc2)c1	41.6%
C#CCC(C(=O)OCC)C(=O)OCC	99.2%
O=[N+]([O-])c1cc(CCl)ccc1OCCBr	95%
O=C(O)c1cn(C2CC2)c2cc(N3CCN(Cc4cc(Cl)ccc4O)CC3)c(F)cc2c1=O	57.1%
Cc1ccc(C2=C/C(=C/c3ccc(Br)cc3)C(=O)N2CCc2ccc(S(N)(=O)=O)cc2)cc1	99.6%
COc1ccc(C(=O)/C=C/c2ccccn2)c(O)c1	-54.9% (active)
Cc1cc(C)c(S(=O)(=O)/N=c2/n(-c3ccccc3)nc3n2CCN3C2=NCCN2)c(C)c1	73.3%
Cc1ccc(S(=O)(=O)n2cc(C(=O)C(=O)N3CCCCC3)c3ccccc32)cc1	71.9%
COc1cc(C)cc2oc3oc(=N)c(C(=O)c4ccccc4)cc3c(=O)c12	95.6%
COc1ccc(OC)c([N+](=O)[O-])c1C(=O)CNC(C)=O	103%
Cc1ccc(S(=O)(=O)N/N=C2\CC3CCC2(C)C3(C)C)cc1 (centres undefined)	92.3%
O=C(N=c1n(-c2ccccc2)nc2n1CCN2C1=NCCN1C(=O)c1ccc(Cl)cc1)c1ccc(Cl)cc1	86.6%
O=C(NCc1ccc(Cn2c(=O)sn(-c3ccccc3)c2=O)cc1)OCc1ccc2c(Br)cc(Br)c(O)c2n1	-92.3% (active)

SMILES	growth
Cc1nc(Cl)c2c(n1)N(C)c1ccc(Cl)cc1C(C)C2 (centres undefined)	92.3%
C=C(C)[C@@H]1CC[C@]2(COCCC#N)CC[C@]3(C)[C@H](CC[C@@H]4[C@@](C)(CCCNCCC#N)[C@H](C(=C)C)CC[C@]43C)[C@@H]12	-74.4% [100 µM] (active)
O=C(Nc1cccc(F)c1)c1cc(=O)[nH]c2cc(Br)ccc12	43.1%
O=C(NCCCNC(=O)OCc1ccc2c(Br)cc(Br)c(O)c2n1)OCc1ccc2c(Br)cc(Br)c(O)c2n1	-92% (active)
COc1ccc(OC)c(NC=O)c1	100%
CCN(CCNc1ccc(C)c2sc3cc(Cl)ccc3c(=O)c12)CC(C)O (centres undefined)	-83.4% (active)
CN(C)c1ccc(-c2ccc(-c3ccc(C(=N)N)cc3)s2)cc1	12.7%
CC(=O)OC[C@]12CC[C@@H]([C@@H](C)C(N)=O)[C@@H]1[C@H]1CC[C@@H]3[C@@]4(C)CC[C@H](OC(C)=O)C(C)(C)[C@@H]4CC[C@@]3(C)[C@]1(C)CC2	-85.5% [100 µM] (active)
O=C(Nc1ccccc1)Nc1ccc(C(=O)/C=C/c2ccc(N3CCCC3)cc2)cc1	85.6%
C#C[C@]1(O)CC[C@H]2[C@@H]3CC=C4c5nc(Nc6ccccn6)sc5CC[C@]4(C)[C@H]3CC[C@@]21C	-68% (active)
Cn1cc(-c2nnc(-c3cn(C)c4ncccc34)o2)c2ccccc21	48.6%
O=C1C(Cl)=C(Nc2ccc3cn[nH]c3c2)C(=O)c2ccccc21	-87.5% (active)
COc1cc(/C=C/C(=O)/C=C/c2ccc(-n3ccnc3C)cc2)ccc1O	-88.7% (active)
Nc1cc(Cl)cc2cccnc12	88.1%
CN(C)CCOc1ccc(/C(=C(/CCCl)c2ccccc2)c2ccccc2)cc1	-84.6% (active)
Nc1cc(N)c(N=Nc2ccc(S(=O)(=O)O)cc2)cc1N=Nc1ccc(-c2ccc(N=Nc3ccc(O)c(C(=O)O)c3)cc2)cc1	100%
Cn1cc(-c2noc(-c3cn(C)c4ncc(F)cc34)n2)c2ccccc21	52.3%
Nc1ccc(NC(=O)c2ccccc2)c2c1C(=O)c1ccccc1C2=O	109%
